From PubChem
S-ASM inh: Inhibitors of Secretory Acid Sphingomyelinase (S-ASM): qHTS | Sphingomyelin phosphodiesterase (Homo sapiens), P17405 | placental ASM, HMU-PC fluorogenic substrate, 60 min | Potency, µM (series often up to 57.5 µM), without a hit: at the highest dose activity change, negative = inhibition, actives largely listed as inhibitors | hit rate 0.006% among 340,000
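Steps: dispense placental human ASM, pin compound, wait 10 min at room temperature, add HMU-PC0 substrate at 9 uM final, incubate 60 min at 37 °C, add stop solution raising pH to 10, read fluorescence.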
TDP-43 yeast inh: qHTS of TDP-43 Inhibitors | TDP-43 expressing yeast growth rescue, BacTiter-Glo, 24 h | Potency, µM (titrated, usually from 46.1 µM), inactives show top-dose growth rescue (activation), most hits filed as activators | hit rate 1.8% among 410,000 | AID 652104, 2013; further: % of control where 0% means no effect; nearly all actives have a fitted effect of over 50% in size
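Growth rescue of TDP-43-toxic yeast measured as ATP luminescence (BacTiter-Glo). Cells grown to mid-log in raffinose, induced in galactose at OD600=0.02, exposed to compound 24 hr at 30 deg C.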
aSyn yeast inh: qHTS of alpha-syn Inhibitors; Yeast expressing alpha-synuclein, growth rescue, BacTiter-Glo, 24 h; Potency, µM (top dose mostly 46.1 µM), for the others: at the top dose growth rescue (activation), most hits filed as activators; hit rate 0.14% among 370,000; further: % of control where 0% means no effect; nearly all actives have a fitted effect of over 65% in size
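Galactose-induced alpha-syn yeast (OD600=0.02, raffinose-pregrown) + pinned cpd, 24 hr, 30 deg C; growth by BacTiter-Glo luminescence. Growth restoration scores as activation.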
Rango dissoc inh: qHTS Assay for Inhibitors of RanGTP induced Rango (Ran-regulated importin-beta cargo) - Importin beta complex dissociation | hit rate 0.071% among 340,000 | Potency, µM (top dose mostly 46.1 µM), for inactives: top-dose activity change, negative = inhibition | Snurportin-1 (Homo sapiens) + GTP-binding nuclear protein Ran (Homo sapiens) + Importin … | AID 540253, 2011 | Biochemical FRET Rango-importin beta, RanGTP-induced dissociation; calls by dose curve; further: % of control where 0% means no effect; nearly all actives have a fitted effect of over 45% in size
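Compounds sat 5 min at room temperature with 0.1 uM Rango biosensor plus 0.25 uM importin beta, then FRET pre-read. RanGTP-RCC1 (0.6 uM Ran, 2mM GTP, 0.2 uM RCC1) added for 45 min, and the CFP/YFP post-read measured blocked complex dissociation.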
Rango complex inh: qHTS Assay for Inhibitors of Rango (Ran-regulated importin-beta cargo) - Importin beta complex formation; Potency, µM (highest dose often 92.2 µM), without a hit: at the top dose inhibition of complex formation; hit rate 0.031% among 340,000; Importin subunit beta-1 (Homo sapiens), Q14974; Rango CFP/YFP FRET sensor + importin beta, 45 min; calls by dose curve;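 further: 0% = DMSO wells and 100% = buffer wells lacking importin beta; nearly all actives have a fitted effect of over 15% in size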
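Inhibition scored from the CFP 486 nm/YFP 530 nm FRET ratio 45 min after adding 0.125 microM importin beta to 50 nM Rango biosensor preincubated 5 min with compound (room temperature, PBS with DTT, Tween-20, BSA). No-importin wells as positive control.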
Abeta yeast res: qHTS for compounds that reverse cellular toxicity of Amyloid beta (A-beta) peptide in yeast: Primary Screen. yeast expressing A-beta42, growth rescue, OD600, 48 h; response scale: 0% DMSO, 100% iron-clioquinol control. Potency, µM (top dose mostly 46.1 µM), usual class: activators. hit rate 0.063% among 410,000. AID 1347071, 2019; further: nearly all actives have a fitted effect of over 55% in size
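Yeast growth medium received pinned compounds, then yeast cells expressing toxic A-beta were added; plates incubated at 30 C for 48 hr. Growth read as absorbance at 600 nm, normalized to DMSO and equimolar FeCl3 plus clioquinol controls.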
* marks the source's active call; other numbers are inactive results; i = inactive; u = inconclusive; x = not tested or not shown; [ ] = remark or other dose. Most compounds without a hit are left out; they make up all but 2% or so of the library. Unless noted, the call rests on the fitted dose curve; in most records, active means well fitted curve in the direction sought with a large enough effect; inconclusive means small, poorly fitted or top-dose-only effect, or another doubt; inactive means no such curve, though single readings can be large; an effect the other way counts as inactive or inconclusive. Potency means the concentration at half of the fitted maximal effect.

SMILES | S-ASM inh | TDP-43 yeast inh | aSyn yeast inh | Rango dissoc inh | Rango complex inh | Abeta yeast res
O=C(C[n+]1ccncc1)c1cccc2ccccc12 | x | x | 2% | x | x | x
COC(=O)C(C(=O)OC)=C(/C=C/N(C)C)N(C)C | 3% | 10% | -1% | -3% | 0% | i
O=C(NC(=S)NCc1ccccc1)c1ccccc1 | -3% | -19%[0.397 µM] | -1% | 0% | 0% | 11µM*
COc1ccc(C(=O)OCCN2C(=O)c3ccccc3C2=O)cc1 | -3% | 2% | u | u | u | i
COc1ccc(N2CCN(C(=O)c3nn(C)c4c3CSc3ccccc3-4)CC2)cc1 | x | 13µM* | x | x | x | i
CCc1ccc(OCC2c3cc(OC)c(OC)cc3CCN2C(=O)c2ccc(S(=O)(=O)N3CCCC3)cc2)cc1 (stereo not given) | x | 0% | 5% | x | x | i
CC(C)(C)c1ccc(S(=O)(=O)NC(=O)C2(C)CCN2C(=O)C2(c3ccccc3)CC2)cc1 (stereo not given) | x | 18µM* | 7% | x | x | i
CN(CCCNC(=O)c1cc2c(=O)n(C)c3ccccc3c2s1)Cc1ccccc1 | x | -3% | x | x | x | i
CCc1ccc(C(C)NC(=S)NC2CCCCC2)cc1 (stereo not given) | 0% | u | -16% | -5% | -2% | 10µM*
O=C(COc1ccccc1)Nc1ccc2nc(SCC(=O)N3CCCC3)sc2c1 | x | 32µM* | x | x | x | i
CCCC(=O)Nc1nc2ccc(C(=O)OCC)cc2s1 | -1% | 4% | 2% | 21% | -2% | i
Cc1cc(=O)n(CC(=O)Nc2ccc(Cl)c(Cl)c2)c(-n2nc(C)cc2C)n1 | x | 13µM* | x | x | x | i
Cc1ccccc1OCc1nnc(SCc2cc(=O)c3ccc(C)c(C)c3[nH]2)n1C | x | 13% | x | x | x | i
COc1ccccc1OCCSc1nc2ccccc2n1CCO | -3% | 8% | 1% | -6% | 0% | i
Cc1cc(-c2ccco2)c(C#N)c2nc3ccccc3n12 | 115% | 4µM* | 0.56µM* | u | u | i
CCCCCCOc1ccc(-c2nc3ccc(Br)cc3c(=O)o2)cc1 | x | 25% | x | x | x | i
Cc1c(C(=O)Nc2cccc(Cl)c2)sc2nc3n(c(=O)c12)N=C(c1cccc(Br)c1)CS3 | x | 17% | x | x | x | i
COc1ccc(N2CCN(C(=O)c3cc4c(-c5ccccc5F)nn(C)c4s3)CC2)cc1 | x | 20µM* | x | x | x | i
O=C(NCc1ccco1)/C(=C/c1ccc(C(F)(F)F)cc1)c1nc2ccccc2[nH]1 | 24% | 11% | 1% | 18µM* | u | i
Cc1[nH]n(-c2ccccc2)c(=O)c1C=Nc1cccc2cccnc12 | -28% | 22µM* | -2% | -6% | u | i
COc1ccc(C(C)C)cc1S(=O)(=O)NCCc1c(C)[nH]c2ccc(C)cc12 | x | u | x | x | x | i
CC(C)(C)c1nnc(N/N=C/c2ccccc2O)n(N)c1=O | -1% | 13% | 18µM* | -8% | -4% | 11µM*
COC(=O)c1ccccc1NC(=O)c1cnn2c1NC(=C1CC1)C=C2C(F)F | x | x | -13% | x | x | x
